Reference: PubChem BioAssay (NCI)
“And” between values parts separate entries of the source, which are not always exact repeats. Equal entries are not always repeated. The panel holds about 79,000 compounds, 15% with a hit somewhere; the sample as a whole holds those more often. Values without a mark were called inactive. The source made the active and inactive calls. No stated cut-off is given here; in the data, active means growth inhibition above about 70%; inactive means the rest.

Tests used:
[1] = NCI Yeast Anticancer Drug Screen. Data for the rad50 strain (AID 155);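 further: 0% = growth of vehicle-only cultures of the same strain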; conditions: S. cerevisiae rad50 strain growth inhibition; at 50.0 µM; active compounds read high
Outline: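 Yeast carrying a defined DNA repair defect were exposed to test compounds, and growth was compared with vehicle-treated controls to give percent inhibition.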

[2] = NCI Yeast Anticancer Drug Screen. Data for the mec2-1 strain (AID 157); conditions: S. cerevisiae mec2-1 strain, at 50.0 µM, active compounds read high
Outline: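 Strain: mec2-1 (DNA repair/cell cycle alteration). Compound exposure, then growth measured; inhibition expressed relative to vehicle.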

[3] = NCI Yeast Anticancer Drug Screen. Data for the sgs1 mgt1 strain (AID 161);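 further: 0% = growth of cultures given vehicle only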; conditions: S. cerevisiae sgs1 mgt1 strain, at 50.0 µM, active compounds read high
Outline: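 Mutant yeast exposed to compound; growth scored against vehicle-only wells.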

[4] = NCI Yeast Anticancer Drug Screen. Data for the cln2 rad14 strain (AID 165);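 further: 0% = growth equal to vehicle treated cultures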; conditions: S. cerevisiae cln2 rad14 strain, at 50.0 µM, active compounds read high
Outline: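 Compounds are applied to the cln2 rad14 yeast strain, and growth is then compared with that of vehicle-treated cultures to give inhibition.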

[5] = NCI Yeast Anticancer Drug Screen. Data for the bub3 strain (AID 167); conditions: S. cerevisiae bub3 mutant strain, at 50.0 µM, active compounds read high
Outline: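 Compounds were applied to a genetically altered yeast strain carrying a cell-cycle control defect. Growth inhibition was scored against vehicle-treated controls.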

[6] = NCI Yeast Anticancer Drug Screen. Data for the mlh1 rad18 strain (AID 175); conditions: S. cerevisiae mlh1 rad18 strain growth inhibition; at 50.0 µM; active compounds read high
Outline: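 Read-out is yeast growth inhibition, calculated against vehicle-only controls. The compound was applied to a strain engineered with DNA damage repair alterations.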

Row | Compound | growth inhibition [1] | growth inhibition [2] | growth inhibition [3] | growth inhibition [4] | growth inhibition [5] | growth inhibition [6]
1 | CCCC(C)C1(C)C(=O)NC(=O)N(C)C1=O (centres undefined) | 4.35% | 18.1% | 0.15% | 11.8% | 1.05% | -11.9%
2 | O=[N+]([O-])c1cccc(/C=C/c2ccc(S(=O)(=O)F)cc2)c1 | 97.5% (active) | 93.8% (active) | 96.8% (active) | 93.8% (active) | 97.2% (active) | 97.3% (active)
3 | O=P(O)(O)C(O)c1ccncc1 (centres undefined) | -28% | -14.9% | -15.8% | -23.1% | -22.6% | -21.9%
4 | Cc1cccc(N)c1N | 24.1% | -15.1% | 11.1% | 0.4% | -0.45% | 13.7%
5 | CCC[N+](CCC)(CCC)CCC.[Ni+2].[SH2+]C([SH2+])=Nc1ccccc1.[SH2+]C([SH2+])=Nc1ccccc1 | 24.1% | 18.9% | 9.6% | -20.9% | 4.7% | 30.1%
6 | O=C(O)[C@@H](Cl)[C@@H](Cl)C(=O)O | 30.7% | -11.4% | 22.9% | 6.7% | 9.55% | 17.9%
7 | O=[P+](O)c1ccccc1 | -5% and -7.35% | -24.9% and -26.3% | -18.4% and 4.85% | 5.9% and 0.6% | -4.65% and -2% | -5.5% and 1.3%
8 | CCN(CC)CCN1C(=O)NC(=O)C(CC)(c2ccccc2)C1=O (centres undefined) | 4.1% | 9.4% | -6% | 2.9% | 8.05% | 4.9%
9 | COc1ccc2c(c1)C(=O)C(N)C2 (centres undefined) | 2% | 1.95% | 0.5% | -21.6% | 7.4% | 20.1%
10 | O=[N+]([O-])C(CO)C(CO)[N+](=O)[O-] (centres undefined) | -5.95% | -12.4% | -1% | -20.8% | -13% | -17.6%
11 | CCOC(=O)C(=O)C1CCNC1=O (centres undefined) | 9.2% | 3.35% | -4.45% | -0.25% | -3.65% | 24.5%
12 | CCCC1CC=CCC12C(=O)NC(=O)NC2=O (centres undefined) | -4.7% | 1.45% | 12.7% | -6.5% | 0.5% | 12.9%
13 | S=c1[nH]c2ccccc2[nH]1.[Zn+2] | 13.2% | 10.3% | 18.2% | 10.2% | -21.4% | -5.35%
14 | CC(C)=CC1C(C(=O)OCc2ccc(Cl)c(Cl)c2)C1(C)C (centres undefined) | 4.25% | -2.5% | 8.9% | 16.9% | 8.9% | 5.25%
15 | COP1(=O)Oc2ccccc2C(=O)C(C(F)(F)F)(C(F)(F)F)O1 (centres undefined) | -16.9% | -1.6% | -15.8% | 5.05% | -20.2% | -34.1%
16 | CCOC(=O)C(C(=O)OCC)P(=S)(S)c1ccccc1 (centres undefined) | 6.2% | -33.9% | -11.2% | 9.2% | -9.6% | -10.1%
17 | CNC(Cc1ccccc1)c1cccc(O)c1 (centres undefined) | 4.5% | -6.2% | -1.3% | -24.9% | 0.4% | -5.15%
18 | CCC(c1ccc(OC)cc1)C(N)c1ccc(OC)cc1 (centres undefined) | -14.3% | 1.05% | -11.9% | -10.5% | -4.35% | -0.3%
19 | O=C(O)C(Cl)(Cl)Cl | -0.6% | -22.6% | -15.8% | 14.4% | -17.4% | 21.1%
20 | CC(C)(C)OC(=O)NCC(=O)NC(CSC(c1ccccc1)c1ccccc1)C(=O)NCC(=O)O (centres undefined) | 8.45% | 7.3% | 11% | -6.35% | -4.9% | 15.1%

Row | Compound | growth inhibition [1] | growth inhibition [2] | growth inhibition [3] | growth inhibition [4] | growth inhibition [5] | growth inhibition [6]
21 | COc1ccc(CO)cc1 | -1.5% | -10.1% | 11.3% | -12.8% | -17.3% | -13.7%
22 | c1cc[n+]2c3c(sc2c1)CCC3 | 9.75% | -8.2% | -5.25% | -4.15% | -6.7% | -26.8%
23 | COc1ccc(NC(=O)C(=O)C(CC2C(=O)NC(=S)NC2=O)C(=O)c2ccc3ccccc3c2)c([N+](=O)[O-])c1 (centres undefined) | -10.7% | 1.35% | 13.1% | -30.1% | 31.2% | 3.5%
24 | N.N.O=P([O-])([O-])CN(CP(=O)([O-])[O-])CP(=O)([O-])[O-].[Pt+2] | -4.25% | -9.8% | -11.1% | -12.9% | 1.15% | -23.1%
25 | O=C(O)C1C(C(=O)O)C2(Cl)C(Cl)=C(Cl)C1(Cl)C2(Cl)Cl.[Cd] (centres undefined) | 61.4% | 13.9% | -0.2% | -14.7% | -6.75% | 19.4%
26 | Nc1cc(C(=O)O)ccc1O.[Cl][Sn][Cl] | 2.2% | -4.15% | -6.4% | -45.8% | -1.65% | -19.4%
27 | N=C(N)SCc1ccc(Cl)c(Cl)c1 (tested in a mixture with another compound) | 13.6% | 10.8% | -3.55% | -6.1% | 3.5% | 10.7%
28 | Fc1ccc(C(Cl)(Cl)Cl)cc1 | -8.9% | -33.5% | 2.75% | -17.2% | -17.1% | 6.2%
29 | CC12OC1(C)C1C(=O)OCC1C2=O (centres undefined) | 3.4% | 3.6% | -3.45% | 3.95% | 3% | -0.95%
30 | CC(=O)C(=O)c1ccccc1 | -14.6% | 6.5% | -0.45% | -25.8% | -19.7% | -21.5%
31 | CN1C(=O)C(=Cc2cccc([N+](=O)[O-])c2)C(=O)N(C)C1=O | 17.4% | 14.3% | 2.15% | 26.1% | 10.8% | -9.55%
32 | Cc1cc(C)n(SC(Cl)(Cl)Cl)n1 | -12.3% | 28.3% | -15.3% | -4.6% | 7.45% | -13.7%
33 | CC(C)CC(=O)[O-].CC(C)CC(=O)[O-].N.N.N.N.[Co+3].[O-][Cl+3]([O-])([O-])[O-] | -0.8% and -12.4% | 9.7% and 11.6% | -28.9% and -24.1% | 10.3% and 1.35% | 15.8% and -0.6% | -14.5% and 2.55%
34 | [Cl][Hg][c]1ccccc1N=Nc1ccccc1I | 99.2% (active) | 98.8% (active) | 99.2% (active) | 98.8% (active) | 99.3% (active) | 99.2% (active)
35 | Cc1nccn1-c1ccc(Cl)cc1N=Cc1ccc(N(CCCl)CCCl)cc1Cl | 38.4% | 47.5% | 68.5% | 33.8% | 43% | 71.5% (active)
36 | CC(CCF)C(N)C(=O)O (centres undefined) | 1.8% and -0.7% | 28.9% and 5.4% | 28.9% and -9.4% | -0.8% and -0.2% | 43% and 20.7% | 19.5% and -7.8%
37 | CC(=O)[O-].N.N.N.N.[Co+3].[O-][Cl+3]([O-])([O-])[O-].[OH3+] | -2.35% | 7.3% | -1.45% | 16.1% | 21.9% | 2.7%
38 | O=C(CC([Se]c1ccccc1)c1ccccc1)c1ccccc1 (centres undefined) | 98% (active) | 88.8% (active) | 95.7% (active) | 89.4% (active) | 93.7% (active) | 98% (active)
39 | CC1CC2C(CCC3(C)C2CC2(CC2)C3(C)O)C2(C)CCC(O)CC12O (centres undefined) | 12.6% | 8.55% | 19.9% | -50% | -7.35% | 1.9%
